Screening data (PubChem BioAssay)
This is a sample that favours compounds with a hit; in the whole collection about 6.5% have one here.
VACV Venus inh – vaccinia inhibition (Venus reporter); Vaccinia virus Venus reporter expression, fluorescence; Potency, µM (titrated, usually from 36.5 µM), for inactives: top-dose activity change, negative = inhibition, actives largely listed as inhibitors; 330,000 compounds, 0.46% hits; calls by dose curve; tested in A549 cells; further: potency means the concentration at half of the fitted maximal effect; nearly all actives have a fitted effect of over 30% in size
FMDV antiviral – blocks foot and mouth disease virus; FMDV antiviral cell-based qHTS; Potency, µM (titrated, usually from 57.9 µM), without a hit: top-dose activity change, negative = inhibition, actives largely listed as inhibitors; 410,000 compounds, 1.2% hits; calls by dose curve; tested in HEK293T cells; further: read-out not given here; potency means the concentration at half of the fitted maximal effect; nearly all actives have a fitted effect of over 45% in size
Lassa entry inh – inhibitors of Lassa virus binding or cell entry. Potency, µM (titrated, usually from 37.9 µM), for inactives: top-dose activity change, negative = inhibition, actives largely listed as inhibitors. 300,000 compounds, 1.2% hits. Lassa virus pseudotype entry inhibition, cell reporter; calls by dose curve; tested in HEK293 cells; further: potency means the concentration at half of the fitted maximal effect; nearly all actives have a fitted effect of over 50% in size
Marburg entry inh – inhibitors of Marburg virus binding or cell entry; Marburg virus pseudotyped entry inhibition, cell reporter; Potency, µM (titrated, usually from 37.8 µM), inactives show at the highest dose activity change, negative = inhibition, actives largely listed as inhibitors; 300,000 compounds, 1.8% hits; AID 540276; calls by dose curve; tested in HEK293 cells; further: potency means the concentration at half of the fitted maximal effect
HCMV inh – human cytomegalovirus inhibition | activity change, negative = inhibition, % at 57.5 µM | 410,000 compounds, 4.5% hits | AID 1259415 | HFF cells, HCMV-luciferase reporter, 72 h; stronger effect = lower value; in the data active means activity change below about -60%; inconclusive means no clear call, values can overlap the other calls; inactive means above about -39%
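Screen run at 2 compound doses on HFFs infected with reporter HCMV, MOI 1 PFU/cell. Luciferase activity from cell lysates at 72 h post infection gave inhibition relative to buffer-only and Salinomycin wells.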
VACV mCherry inh – inhibitors of vaccinia virus infection (mCherry reporter signal). Vaccinia virus mCherry reporter infection, fluorescence. Potency, µM (doses to about 36.5 µM), without a hit: at the highest dose activity change, negative = inhibition, usual class: inhibitors. 310,000 compounds, 0.63% hits. AID 720579; calls by dose curve; tested in A549 cells; further: potency means the concentration at half of the fitted maximal effect; nearly all actives have a fitted effect of over 35% in size
* hit, by the source's call; [ ] = dose if it differs, or a comment. On the % scale 0 is the no-effect control and ±100 the full control effect.

What do the screens show for `O=C(c1ccc(Cn2cnnn2)cc1)N1CCOc2ccc(C(O)C3CCCCC3)cc2C1` (stereo not drawn)?
VACV Venus inh: -8%; FMDV antiviral: -25%; VACV mCherry inh: -18%

Results for CCC1CCCCN1C(=O)c1cc(COc2ccc(-n3cncn3)cc2)on1 (stereo not drawn) ?
VACV Venus inh: -20%; FMDV antiviral: inconclusive; Lassa entry inh: -15%; Marburg entry inh: -17%; HCMV inh: -61*; VACV mCherry inh: -3%

What do the screens show for `Cc1c(C(=O)NCc2ccco2)oc2c(F)cccc12`?
FMDV antiviral: -8%; HCMV inh: 63

Results for COc1ccc(Cl)cc1-c1nc(-c2ccc(NC(=O)c3ccncc3)cc2)no1 ?
VACV Venus inh: 5%; FMDV antiviral: -20%; Lassa entry inh: -17%; Marburg entry inh: -12%; HCMV inh: -36; VACV mCherry inh: -7%

Results for Cn1cnnc1Sc1ccc(/C=C/C(=O)c2ccc(O)cc2)cc1[N+](=O)[O-] ?
FMDV antiviral: inconclusive; HCMV inh: -101*

What do the screens show for `COc1ccc(/C=C2/SC(=S)N(CCC(=O)N3CCN(C)CC3)C2=O)cc1`?
VACV Venus inh: -25%; FMDV antiviral: 17%; Lassa entry inh: inconclusive; Marburg entry inh: inconclusive; HCMV inh: inconclusive; VACV mCherry inh: -10%

What do the screens show for `COc1ccccc1CNc1ncnc2sc(C(=O)N3CCN(C)CC3)c(C)c12`?
VACV Venus inh: -5%; FMDV antiviral: 3%; VACV mCherry inh: -7%

What do the screens show for `CCCN1C(=O)/C(=C/c2cc(C)n(C)c2C)SC1=Nc1ccc(OC)cc1`?
VACV Venus inh: inconclusive; FMDV antiviral: -22%; Lassa entry inh: inconclusive; Marburg entry inh: inconclusive; HCMV inh: -2

How did Cc1ccc(NC(=O)CSc2nncn2C)c(C)c1 do in these assays?
VACV Venus inh: 6%; FMDV antiviral: -16%; Lassa entry inh: 6%[46.1 µM]; Marburg entry inh: -11%[46.1 µM]; HCMV inh: -105*; VACV mCherry inh: 13%

What do the screens show for `COc1ccccc1-c1nc(-c2ccccn2)no1`?
VACV Venus inh: -8%; FMDV antiviral: -72%; HCMV inh: inconclusive; VACV mCherry inh: -10%

How did Cc1ccc(NC(=O)c2ccc(F)c(S(=O)(=O)N3CCOCC3)c2)cc1F do in these assays?
VACV Venus inh: -25%; FMDV antiviral: inconclusive; Lassa entry inh: -54%[14.3 µM]; Marburg entry inh: -13%; HCMV inh: -69*; VACV mCherry inh: inconclusive

What do the screens show for `Cc1ccc(Cl)cc1-n1ncc2c(NC3CCCCC3)ncnc21`?
VACV Venus inh: -9%; FMDV antiviral: inconclusive; Lassa entry inh: inconclusive; HCMV inh: -78*; VACV mCherry inh: -22%

What do the screens show for `Cn1c(SCCOc2ccccc2F)nc2ccccc2c1=O`?
VACV Venus inh: -16%; FMDV antiviral: 40µM*; Lassa entry inh: 3%; Marburg entry inh: 3.5µM*; HCMV inh: inconclusive; VACV mCherry inh: -12%

What do the screens show for `CC1=C(C(=O)Nc2ccc(C)cc2C)C(c2ccccc2[N+](=O)[O-])n2ncc(C(=O)Nc3ccccc3)c2N1` (stereo not drawn)?
VACV Venus inh: -15%; FMDV antiviral: 18%; Lassa entry inh: 0%[46.1 µM]; HCMV inh: -21; VACV mCherry inh: inactive

What do the screens show for `Cc1cccc(C)c1NC(=O)CN(C)C(=O)c1ccc2nc[nH]c2c1`?
VACV Venus inh: -13%; FMDV antiviral: -7%; Lassa entry inh: 8%[46.1 µM]; Marburg entry inh: 15%; HCMV inh: -13; VACV mCherry inh: inactive

Results for COc1ccc(-c2cc(C(C)=O)c(C)n2CCC(=O)NC2CCCCC2)cc1 ?
VACV Venus inh: -6%; FMDV antiviral: 12%; Lassa entry inh: 5%[46.1 µM]; HCMV inh: 0; VACV mCherry inh: -15%

How did CCCNC(=O)N1C2=NC(C(=O)OC)=C(C(=O)OC)[C@@H]3N(C)c4ccccc4[C@]23C[C@H]1C(=O)OC do in these assays?
Marburg entry inh: 7%[14.2 µM]

What do the screens show for `O=C(NCCS(=O)(=O)N1CCN(c2ccccc2)CC1)C12CC3CC(CC(C3)C1)C2`?
VACV Venus inh: inconclusive; FMDV antiviral: inconclusive; HCMV inh: inconclusive; VACV mCherry inh: -20%

How did CC(=O)c1c(NCCc2ccccc2)nc(=S)n(-c2ccccc2)c1C do in these assays?
FMDV antiviral: inconclusive; HCMV inh: -101*

Results for O=C1CCCc2cc3c(cc21)CC1(C3)Cc2cc3c(cc2C1)C(=O)CCC3 ?
VACV Venus inh: inconclusive; FMDV antiviral: inconclusive; HCMV inh: -81*; VACV mCherry inh: -10%

Results for CCn1c(-c2cccc(OC)c2)nc2cc(NC(C)=O)cc(C(=O)N(C)CC3COCCO3)c21 (stereo not drawn) ?
VACV Venus inh: 0%; FMDV antiviral: 2%; VACV mCherry inh: -3%

What do the screens show for `CCCN(CCC)Cc1c(C(=O)N/N=C/c2ccsc2)nnn1-c1nonc1N`?
VACV Venus inh: -6%; FMDV antiviral: 7%; Lassa entry inh: 11%; Marburg entry inh: 2%[46.1 µM]; HCMV inh: -13; VACV mCherry inh: -18%

Results for COc1ccccc1OCCCCCCN1CCOCC1 ?
FMDV antiviral: -2%; HCMV inh: -84*

How did Brc1ccc(N=Nc2ccc3ccccc3n2)cc1 do in these assays?
VACV Venus inh: -3%; FMDV antiviral: 10µM*; Lassa entry inh: 1.1µM*; Marburg entry inh: inconclusive; HCMV inh: inconclusive; VACV mCherry inh: -1%

Results for CCc1ccc(C(O)(C(C)C)C(CN2CCOCC2)c2ccccc2)cc1 (stereo not drawn) ?
FMDV antiviral: 0%; HCMV inh: -77*

How did COc1ccc(Nc2oc(COc3ccccc3OC)nc2C#N)cc1 do in these assays?
VACV Venus inh: -3%; FMDV antiviral: 11%; Lassa entry inh: inconclusive; Marburg entry inh: inconclusive; HCMV inh: -80*; VACV mCherry inh: -12%

Results for CC(=O)NC(c1ccco1)c1cc(F)c2cccnc2c1O (stereo not drawn) ?
FMDV antiviral: -23%; HCMV inh: -67*

Results for CC1CC(C)CN(c2ncc3c(n2)CC(c2ccc(Cl)cc2)CC3=O)C1 (stereo not drawn) ?
FMDV antiviral: 11%; Lassa entry inh: -17%; Marburg entry inh: 10%; HCMV inh: 11
